Laboratory results reported in paper PMC7862700, “An all-to-all approach to the identification of sequence-specific readers for epigenetic DNA modifications on cytosine”.

Assays:
Test in all cases: DAPPL (digital affinity profiling via proximity ligation, sequencing); 10 mM Tris-HCl pH 7.5, 50 mM NaCl, 1 mM DTT, 4% glycerol, room temperature, 30 min; GST-TFs on glutathione beads, 16-mer random dsDNA library, 0.1% formaldehyde crosslink after washing; high values mean tight binding
FLI1 = target: T1, FLI1 (Homo sapiens, UniProt Q01543 1-452); conditions: protein: recombinant; tags: N-terminal GST; dsDNA, one strand shown
T1 sequence: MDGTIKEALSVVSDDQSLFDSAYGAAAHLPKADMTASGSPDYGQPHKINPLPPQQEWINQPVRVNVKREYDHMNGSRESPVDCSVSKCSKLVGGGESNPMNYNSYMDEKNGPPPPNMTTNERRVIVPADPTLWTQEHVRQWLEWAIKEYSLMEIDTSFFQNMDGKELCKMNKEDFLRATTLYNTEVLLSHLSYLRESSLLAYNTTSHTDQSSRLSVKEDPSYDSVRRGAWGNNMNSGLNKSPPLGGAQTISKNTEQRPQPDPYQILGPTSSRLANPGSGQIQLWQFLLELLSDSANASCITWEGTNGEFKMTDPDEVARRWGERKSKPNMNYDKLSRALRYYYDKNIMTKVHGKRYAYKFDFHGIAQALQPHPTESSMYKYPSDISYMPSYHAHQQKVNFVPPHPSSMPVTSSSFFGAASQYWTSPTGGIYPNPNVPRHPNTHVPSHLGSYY
In short: (§1)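 Human transcription factors carrying a GST fusion were produced in yeast, bound to glutathione beads, tagged with DNA barcodes and pooled together with a tag-only sample. Each pool was held with 200 nmole of a random double-stranded 16-mer DNA library in Tris/NaCl/DTT/glycerol buffer for 30 min at room temperature, then washed, crosslinked in 0.1% formaldehyde, proximity-ligated with BsaI/T4 ligase (1 h, 37 °C), PCR-amplified and sequenced on an Illumina NextSeq500. Binding signal is the read frequency of each hexamer for a given factor divided by its frequency in the tag-only sample.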

ELK1 = target: T2, ELK1 (Homo sapiens, UniProt P19419 1-428); conditions: protein: recombinant; tags: N-terminal GST; dsDNA, one strand shown
T2 sequence: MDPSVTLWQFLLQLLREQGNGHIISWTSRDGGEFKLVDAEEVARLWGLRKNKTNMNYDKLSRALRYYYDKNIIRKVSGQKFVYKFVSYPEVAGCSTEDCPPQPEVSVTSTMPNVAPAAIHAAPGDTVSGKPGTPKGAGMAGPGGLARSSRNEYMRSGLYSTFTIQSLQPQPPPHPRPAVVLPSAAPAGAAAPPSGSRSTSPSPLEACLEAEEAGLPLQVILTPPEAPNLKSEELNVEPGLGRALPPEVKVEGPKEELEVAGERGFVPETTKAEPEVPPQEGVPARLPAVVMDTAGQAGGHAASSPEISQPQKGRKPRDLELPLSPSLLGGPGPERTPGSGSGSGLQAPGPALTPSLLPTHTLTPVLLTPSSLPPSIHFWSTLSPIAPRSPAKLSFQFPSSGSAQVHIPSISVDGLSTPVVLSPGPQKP
In short: as §1

GABPA = target: T3, GABPA (Homo sapiens, UniProt Q06546 1-454); conditions: protein: recombinant; tags: N-terminal GST; dsDNA, one strand shown
T3 sequence: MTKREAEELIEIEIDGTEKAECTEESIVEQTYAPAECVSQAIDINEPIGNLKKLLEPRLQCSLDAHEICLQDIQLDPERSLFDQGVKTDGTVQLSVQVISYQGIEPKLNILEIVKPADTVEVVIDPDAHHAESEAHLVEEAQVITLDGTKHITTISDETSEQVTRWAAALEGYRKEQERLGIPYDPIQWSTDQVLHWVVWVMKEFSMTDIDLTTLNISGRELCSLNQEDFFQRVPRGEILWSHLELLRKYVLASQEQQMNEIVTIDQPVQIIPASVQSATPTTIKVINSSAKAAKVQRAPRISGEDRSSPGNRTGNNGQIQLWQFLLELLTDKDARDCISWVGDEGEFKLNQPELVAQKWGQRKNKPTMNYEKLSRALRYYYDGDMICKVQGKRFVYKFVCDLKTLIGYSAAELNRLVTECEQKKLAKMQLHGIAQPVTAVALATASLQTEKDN
In short: as §1

ERG = target: T4, ERG (Homo sapiens, UniProt P11308 1-479); conditions: protein: recombinant; tags: N-terminal GST; dsDNA, one strand shown
T4 sequence: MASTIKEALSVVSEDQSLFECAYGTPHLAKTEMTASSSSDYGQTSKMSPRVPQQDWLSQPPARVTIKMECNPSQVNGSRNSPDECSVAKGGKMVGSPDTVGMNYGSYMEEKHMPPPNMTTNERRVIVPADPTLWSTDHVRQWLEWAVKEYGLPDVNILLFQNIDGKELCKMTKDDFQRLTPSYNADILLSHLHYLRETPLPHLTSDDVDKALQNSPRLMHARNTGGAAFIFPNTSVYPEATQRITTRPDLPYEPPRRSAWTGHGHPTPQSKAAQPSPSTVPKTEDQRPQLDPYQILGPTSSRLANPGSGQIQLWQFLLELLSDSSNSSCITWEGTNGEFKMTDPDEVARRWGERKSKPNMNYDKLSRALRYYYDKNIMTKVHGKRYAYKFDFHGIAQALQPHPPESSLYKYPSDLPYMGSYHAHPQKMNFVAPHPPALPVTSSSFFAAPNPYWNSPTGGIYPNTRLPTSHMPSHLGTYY
In short: as §1

ELF1 = ELF1 (Homo sapiens, UniProt P32519 1-619); conditions: protein: recombinant; tags: N-terminal GST; dsDNA, one strand shown
Sequence of ELF1 (P32519 whole entry): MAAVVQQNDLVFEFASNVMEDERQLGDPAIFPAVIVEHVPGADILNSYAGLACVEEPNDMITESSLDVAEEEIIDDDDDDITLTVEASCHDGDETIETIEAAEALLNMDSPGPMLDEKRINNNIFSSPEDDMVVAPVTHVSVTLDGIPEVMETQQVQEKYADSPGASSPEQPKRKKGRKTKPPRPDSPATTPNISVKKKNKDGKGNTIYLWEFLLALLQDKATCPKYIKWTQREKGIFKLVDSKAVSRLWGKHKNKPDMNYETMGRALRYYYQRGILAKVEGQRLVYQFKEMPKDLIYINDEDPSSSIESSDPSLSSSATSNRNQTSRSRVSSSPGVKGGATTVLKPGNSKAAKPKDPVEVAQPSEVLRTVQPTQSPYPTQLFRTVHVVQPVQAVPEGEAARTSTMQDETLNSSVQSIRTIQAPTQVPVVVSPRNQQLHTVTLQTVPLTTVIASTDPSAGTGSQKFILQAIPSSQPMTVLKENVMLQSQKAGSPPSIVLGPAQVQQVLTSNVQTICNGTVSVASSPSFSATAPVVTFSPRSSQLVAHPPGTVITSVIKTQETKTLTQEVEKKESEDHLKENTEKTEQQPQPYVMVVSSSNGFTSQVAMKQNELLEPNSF
In short: as §1

EHF = target: T5, EHF (Homo sapiens, UniProt Q9NZC4 1-300); conditions: protein: recombinant; tags: N-terminal GST; dsDNA, one strand shown
T5 sequence: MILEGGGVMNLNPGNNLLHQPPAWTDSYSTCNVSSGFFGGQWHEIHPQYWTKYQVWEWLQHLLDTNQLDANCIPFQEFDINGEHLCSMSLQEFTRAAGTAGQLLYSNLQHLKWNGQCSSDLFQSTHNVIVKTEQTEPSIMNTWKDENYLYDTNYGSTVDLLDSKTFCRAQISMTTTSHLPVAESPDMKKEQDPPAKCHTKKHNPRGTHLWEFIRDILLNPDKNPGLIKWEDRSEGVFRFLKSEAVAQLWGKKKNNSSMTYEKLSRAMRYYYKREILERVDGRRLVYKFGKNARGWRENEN
In short: as §1

SPI1 = SPI1 (Homo sapiens, UniProt P17947 1-270); conditions: protein: recombinant; tags: N-terminal GST; dsDNA, one strand shown
In short: as §1

SPIB = SPIB (Homo sapiens, UniProt Q01892 1-262); conditions: protein: recombinant; tags: N-terminal GST; dsDNA, one strand shown
Sequence of SPIB (Q01892 whole entry): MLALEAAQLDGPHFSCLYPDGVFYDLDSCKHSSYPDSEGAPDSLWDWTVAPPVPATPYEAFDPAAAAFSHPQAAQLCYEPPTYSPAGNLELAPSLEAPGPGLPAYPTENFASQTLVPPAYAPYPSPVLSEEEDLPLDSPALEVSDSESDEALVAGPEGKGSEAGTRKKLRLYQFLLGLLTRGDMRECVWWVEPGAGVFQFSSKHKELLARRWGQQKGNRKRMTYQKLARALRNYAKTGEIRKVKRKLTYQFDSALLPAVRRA
In short: as §1

ELK3 = target: T6, ELK3 (Homo sapiens, UniProt P41970 1-407); conditions: protein: recombinant; tags: N-terminal GST; dsDNA, one strand shown
T6 sequence: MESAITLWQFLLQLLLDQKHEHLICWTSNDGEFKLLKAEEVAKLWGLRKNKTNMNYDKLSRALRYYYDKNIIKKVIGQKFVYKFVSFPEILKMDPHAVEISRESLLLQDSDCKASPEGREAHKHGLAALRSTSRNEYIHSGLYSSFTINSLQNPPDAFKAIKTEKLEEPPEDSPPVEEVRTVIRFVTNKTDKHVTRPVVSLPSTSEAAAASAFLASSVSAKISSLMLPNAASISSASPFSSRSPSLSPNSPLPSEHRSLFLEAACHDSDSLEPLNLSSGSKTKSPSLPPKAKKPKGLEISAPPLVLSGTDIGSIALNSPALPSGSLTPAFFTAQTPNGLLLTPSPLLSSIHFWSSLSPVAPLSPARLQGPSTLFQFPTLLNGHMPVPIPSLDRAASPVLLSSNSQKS
In short: as §1

FEV = target: T7, FEV (Homo sapiens, UniProt Q99581 1-238); conditions: protein: recombinant; tags: N-terminal GST; dsDNA, one strand shown
T7 sequence: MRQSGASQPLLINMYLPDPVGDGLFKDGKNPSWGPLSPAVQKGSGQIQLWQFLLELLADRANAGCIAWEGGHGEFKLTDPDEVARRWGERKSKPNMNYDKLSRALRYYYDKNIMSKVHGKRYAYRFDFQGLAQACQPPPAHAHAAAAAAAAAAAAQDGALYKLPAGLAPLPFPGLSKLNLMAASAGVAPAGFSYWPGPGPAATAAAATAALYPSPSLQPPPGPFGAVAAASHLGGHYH
In short: as §1

ETV5 = ETV5 (Homo sapiens, UniProt P41161 1-510); conditions: protein: recombinant; tags: N-terminal GST; dsDNA, one strand shown
Sequence of ETV5 (P41161 whole entry): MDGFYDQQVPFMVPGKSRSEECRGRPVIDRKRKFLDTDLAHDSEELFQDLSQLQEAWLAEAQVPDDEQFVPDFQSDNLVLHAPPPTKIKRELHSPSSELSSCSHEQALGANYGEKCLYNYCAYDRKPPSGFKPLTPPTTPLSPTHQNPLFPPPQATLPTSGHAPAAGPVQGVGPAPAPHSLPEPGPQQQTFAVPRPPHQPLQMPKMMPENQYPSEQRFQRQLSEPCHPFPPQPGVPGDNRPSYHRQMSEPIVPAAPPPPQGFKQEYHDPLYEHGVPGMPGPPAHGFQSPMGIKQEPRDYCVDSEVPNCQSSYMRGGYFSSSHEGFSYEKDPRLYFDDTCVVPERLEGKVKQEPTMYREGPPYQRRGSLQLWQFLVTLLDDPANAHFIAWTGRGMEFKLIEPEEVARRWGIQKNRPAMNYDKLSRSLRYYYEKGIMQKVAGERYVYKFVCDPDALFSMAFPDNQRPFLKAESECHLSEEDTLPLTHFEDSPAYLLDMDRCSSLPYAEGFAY
In short: as §1

HSF1 = HSF1 (Homo sapiens, UniProt Q00613 1-529); conditions: protein: recombinant; tags: N-terminal GST; chain copies: 3; dsDNA, one strand shown
Sequence of HSF1 (Q00613 whole entry): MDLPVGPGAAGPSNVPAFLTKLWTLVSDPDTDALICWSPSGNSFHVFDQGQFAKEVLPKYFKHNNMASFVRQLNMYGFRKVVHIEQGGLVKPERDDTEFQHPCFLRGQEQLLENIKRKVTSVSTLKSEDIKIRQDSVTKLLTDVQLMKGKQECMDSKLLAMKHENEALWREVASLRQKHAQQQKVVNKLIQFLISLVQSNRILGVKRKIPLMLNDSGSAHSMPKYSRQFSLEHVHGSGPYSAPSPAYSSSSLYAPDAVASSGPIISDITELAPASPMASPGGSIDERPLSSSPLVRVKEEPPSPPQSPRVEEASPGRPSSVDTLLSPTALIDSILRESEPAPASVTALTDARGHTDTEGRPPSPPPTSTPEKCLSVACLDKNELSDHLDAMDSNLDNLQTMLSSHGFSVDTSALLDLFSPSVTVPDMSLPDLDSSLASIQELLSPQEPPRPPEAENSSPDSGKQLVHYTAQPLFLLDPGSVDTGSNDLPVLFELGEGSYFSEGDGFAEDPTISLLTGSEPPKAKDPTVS
In short: as §1

SPIC = target: T8, SPIC (Homo sapiens, UniProt Q8N5J4 1-248); conditions: protein: recombinant; tags: N-terminal GST; dsDNA, one strand shown
T8 sequence: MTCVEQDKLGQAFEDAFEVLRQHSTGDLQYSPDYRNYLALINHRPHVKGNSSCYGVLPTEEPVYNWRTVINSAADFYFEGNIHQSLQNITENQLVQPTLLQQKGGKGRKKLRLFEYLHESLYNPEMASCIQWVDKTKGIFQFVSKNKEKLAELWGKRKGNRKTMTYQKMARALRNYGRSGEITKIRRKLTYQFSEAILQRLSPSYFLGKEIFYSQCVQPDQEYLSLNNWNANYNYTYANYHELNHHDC
In short: as §1

ELF4 = ELF4 (Homo sapiens, UniProt Q99607 1-663); conditions: protein: recombinant; tags: N-terminal GST; dsDNA, one strand shown
Sequence of ELF4 (Q99607 whole entry): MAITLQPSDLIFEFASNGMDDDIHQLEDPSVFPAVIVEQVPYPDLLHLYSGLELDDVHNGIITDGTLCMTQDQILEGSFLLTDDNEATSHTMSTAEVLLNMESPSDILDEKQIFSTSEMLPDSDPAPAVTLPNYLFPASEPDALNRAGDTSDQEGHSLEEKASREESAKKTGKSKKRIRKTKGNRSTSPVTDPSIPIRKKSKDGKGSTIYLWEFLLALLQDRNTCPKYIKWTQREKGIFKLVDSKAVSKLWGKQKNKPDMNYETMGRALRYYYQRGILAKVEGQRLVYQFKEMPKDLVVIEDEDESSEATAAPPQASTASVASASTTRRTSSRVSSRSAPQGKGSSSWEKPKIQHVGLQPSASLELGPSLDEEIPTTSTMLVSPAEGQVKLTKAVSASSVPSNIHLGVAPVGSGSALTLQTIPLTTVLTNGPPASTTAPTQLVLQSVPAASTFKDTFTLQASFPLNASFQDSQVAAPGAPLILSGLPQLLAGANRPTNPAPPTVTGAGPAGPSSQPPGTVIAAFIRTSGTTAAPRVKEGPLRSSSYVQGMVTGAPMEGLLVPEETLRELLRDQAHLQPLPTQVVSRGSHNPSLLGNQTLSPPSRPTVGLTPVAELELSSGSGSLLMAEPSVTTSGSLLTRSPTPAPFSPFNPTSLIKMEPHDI
In short: as §1

ELK4 = target: T9, ELK4 (Homo sapiens, UniProt P28324-2 1-405); conditions: protein: recombinant; tags: N-terminal GST; dsDNA, one strand shown
T9 sequence: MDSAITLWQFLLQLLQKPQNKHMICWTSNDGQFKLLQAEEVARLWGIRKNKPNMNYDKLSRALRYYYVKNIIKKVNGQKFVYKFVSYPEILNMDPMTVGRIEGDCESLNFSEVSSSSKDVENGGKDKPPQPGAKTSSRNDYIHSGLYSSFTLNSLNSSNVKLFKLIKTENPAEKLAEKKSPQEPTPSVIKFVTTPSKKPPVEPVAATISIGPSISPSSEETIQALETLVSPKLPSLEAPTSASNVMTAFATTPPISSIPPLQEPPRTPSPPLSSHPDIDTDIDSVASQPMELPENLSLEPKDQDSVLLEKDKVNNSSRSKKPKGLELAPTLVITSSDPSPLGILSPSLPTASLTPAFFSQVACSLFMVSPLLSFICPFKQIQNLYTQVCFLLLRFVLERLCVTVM
In short: as §1

ETV2 = target: T10, ETV2 (Homo sapiens, UniProt O00321 1-342); conditions: protein: recombinant; tags: N-terminal GST; dsDNA, one strand shown
T10 sequence: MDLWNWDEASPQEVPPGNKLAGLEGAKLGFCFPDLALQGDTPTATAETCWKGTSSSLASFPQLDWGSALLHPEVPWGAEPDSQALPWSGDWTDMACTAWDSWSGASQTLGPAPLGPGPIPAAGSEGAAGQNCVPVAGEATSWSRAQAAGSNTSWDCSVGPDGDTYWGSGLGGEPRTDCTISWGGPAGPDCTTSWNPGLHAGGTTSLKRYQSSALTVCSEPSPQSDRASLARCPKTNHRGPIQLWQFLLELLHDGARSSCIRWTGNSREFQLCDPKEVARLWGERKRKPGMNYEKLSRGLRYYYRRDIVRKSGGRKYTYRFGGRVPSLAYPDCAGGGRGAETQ
In short: as §1

ELF3 = target: T11, ELF3 (Homo sapiens, UniProt P78545 1-371); conditions: protein: recombinant; tags: N-terminal GST; dsDNA, one strand shown
T11 sequence: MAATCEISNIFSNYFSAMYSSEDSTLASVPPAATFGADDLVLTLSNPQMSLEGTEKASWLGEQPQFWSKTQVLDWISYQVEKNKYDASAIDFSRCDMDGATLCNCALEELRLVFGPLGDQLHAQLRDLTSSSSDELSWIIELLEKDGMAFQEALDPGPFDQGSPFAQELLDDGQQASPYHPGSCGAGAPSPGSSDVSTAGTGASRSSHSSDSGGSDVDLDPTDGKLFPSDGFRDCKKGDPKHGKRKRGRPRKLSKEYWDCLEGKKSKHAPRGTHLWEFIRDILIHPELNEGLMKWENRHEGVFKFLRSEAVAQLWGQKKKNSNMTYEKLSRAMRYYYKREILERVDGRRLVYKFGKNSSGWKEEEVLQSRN
In short: as §1

CRX = CRX (Homo sapiens, UniProt O43186 1-299); conditions: protein: recombinant; tags: N-terminal GST; dsDNA, one strand shown
Sequence of CRX (O43186 whole entry): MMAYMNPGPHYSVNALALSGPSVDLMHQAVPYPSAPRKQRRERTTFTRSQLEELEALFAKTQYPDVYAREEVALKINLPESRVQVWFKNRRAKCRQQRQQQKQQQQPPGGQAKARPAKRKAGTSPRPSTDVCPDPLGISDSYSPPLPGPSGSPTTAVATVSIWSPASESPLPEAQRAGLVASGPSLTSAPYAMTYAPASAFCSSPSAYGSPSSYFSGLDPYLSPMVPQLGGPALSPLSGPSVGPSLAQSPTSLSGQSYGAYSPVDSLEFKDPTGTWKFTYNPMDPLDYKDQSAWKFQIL
In short: as §1

ETV1 = ETV1 (Homo sapiens, UniProt P50549 1-477); conditions: protein: recombinant; tags: N-terminal GST; dsDNA, one strand shown
Sequence of ETV1 (P50549 whole entry): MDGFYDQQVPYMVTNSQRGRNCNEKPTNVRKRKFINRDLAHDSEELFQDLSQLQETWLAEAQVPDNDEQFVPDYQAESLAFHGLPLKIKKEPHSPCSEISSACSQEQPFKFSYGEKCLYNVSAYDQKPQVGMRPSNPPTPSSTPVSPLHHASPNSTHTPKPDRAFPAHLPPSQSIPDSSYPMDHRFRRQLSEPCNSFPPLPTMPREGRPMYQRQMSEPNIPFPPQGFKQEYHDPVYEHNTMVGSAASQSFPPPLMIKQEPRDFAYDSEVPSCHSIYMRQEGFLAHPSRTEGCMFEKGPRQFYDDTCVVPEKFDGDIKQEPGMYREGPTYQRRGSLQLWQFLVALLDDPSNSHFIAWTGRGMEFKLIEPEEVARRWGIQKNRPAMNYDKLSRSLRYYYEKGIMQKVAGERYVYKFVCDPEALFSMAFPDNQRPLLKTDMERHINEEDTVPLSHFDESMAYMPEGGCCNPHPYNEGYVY
In short: as §1

With TCGACA the binding signal (FLI1) was 1.38 fold enrichment (6-mer frequency, TF over GST control), the binding signal (ELK1) was 1.27 fold enrichment (6-mer frequency, TF over GST control) and the binding signal (GABPA) was 1.43 fold enrichment (6-mer frequency, TF over GST control). For the same sequence, the binding signal (ERG) was 1.35 fold enrichment (6-mer frequency, TF over GST control), the binding signal (ELF1) was 1.38 fold enrichment (6-mer frequency, TF over GST control) and the binding signal (EHF) was 1.21 fold enrichment (6-mer frequency, TF over GST control). For the same sequence, the binding signal (SPI1) was 1.28 fold enrichment (6-mer frequency, TF over GST control), the binding signal (SPIB) was 1.25 fold enrichment (6-mer frequency, TF over GST control) and the binding signal (ELK3) was 1.35 fold enrichment (6-mer frequency, TF over GST control). For the same sequence, the binding signal (FEV) was 1.3 fold enrichment (6-mer frequency, TF over GST control), the binding signal (ETV5) was 1.32 fold enrichment (6-mer frequency, TF over GST control) and the binding signal (HSF1) was 1.38 fold enrichment (6-mer frequency, TF over GST control). The binding signal (SPIC) was 1.28 fold enrichment (6-mer frequency, TF over GST control), the binding signal (ELF4) was 1.43 fold enrichment (6-mer frequency, TF over GST control) and the binding signal (ELK4) was 1.42 fold enrichment (6-mer frequency, TF over GST control). The binding signal (ETV2) was 1.19 fold enrichment (6-mer frequency, TF over GST control), the binding signal (ELF3) was 1.23 fold enrichment (6-mer frequency, TF over GST control) and the binding signal (CRX) was 1.19 fold enrichment (6-mer frequency, TF over GST control). The binding signal (ETV1) was 1.4 fold enrichment (6-mer frequency, TF over GST control).
